Measurements published in PubChem BioAssay (NCATS).
Records with an inconclusive call do not appear. Where a call stands in place of a potency, no number is given. Active and inactive are the calls of the source. Calls come from the whole dose curve; as a rule, active = well fitted inhibition curve with a large enough effect; inconclusive = small, poorly fitted or top-dose-only effect; inactive = flat fitted curve, though single readings scatter. Where a SMILES comes first, the peptide text is derived from it.

Test: P-glycoprotein substrates identified in KB-8-5-11 adenocarcinoma cell line, qHTS therapeutic library screen (AID 1346987); note: nearly all actives have a fitted effect of over 65% in size
Details: KB-8-5-11 (P-gp overexpressing) viability, CellTiter-Glo, 72 h; series mostly up to 44.5 µM
Text: The ATP-binding cassette transporters P-glycoprotein (P-gp) is known to limit brain penetration of many chemotherapy drugs. […] As such, we developed a high-throughput screen (HTS) to identify substrates of P-gp from a series of chemical libraries including the National Center for Advancing Translational Sciences Pharmaceutical Collection NPC, 2,816 compounds), testing a total of 10,804 compounds, most of which have known mechanisms of action. We used the CellTiter-Glo viability assay to test library compounds against the parental KB-3-1 human cervical adenocarcinoma cell line and the colchicine-selected sub-line KB-8-5-11 that over-expresses P-gp. KB-8-5-11 cells were also tested in the presence of a P-gp inhibitor (tariquidar) to assess reversability of transporter-mediated resistance. Of the tested compounds, a total of 90 P-gp substrates were identified including 55 newly identified P-gp substrates. Substrates were confirmed using an orthogonal killing assay against HEK-293 cells transfected with P-gp. As exemplars, we confirmed that […] (cyclin-dependent kinase inhibitor); AT9283, (Janus kinase 2/3 inhibitor); ispinesib (kinesin spindle protein inhibitor); gedatolisib (PKI-587, phosphoinositide 3-kinase/mammalian target of rampamycin inhibitor); GSK-690693 (AKT inhibitor); and KW-2478 (heat shock protein 90 inhibitor) were substrates , and direct ATPase stimulation was assessed. ABCG2 was also found to confer high levels of resistance to AT9283, GSK-690693 and gedatolisib, while ispinesib, AT7519 and KW-2478 were weaker substrates.
The HeLa derivative cell line, KB-3-1, and its colchicine-selected, P-gp-overexpressing subline, KB-8-5-11 were maintained in DMEM with 10% FCS and Pen/Strep with glutamine at 37 degree C in 5% CO2. For KB-8-5-11 cells, colchicine was added to the medium at a concentration of 100 ng/mL. HEK-293 cells transfected with empty vector (pcDNA) or vector containing human ABCB1 (MDR-19) or ABCG2 (R-5) have been described previously (Robey, Lin, Qiu, Chan & Bates, 2011) and were maintained in EMEM supplemented with 10% FCS, Pen/Strep and glutamine with 2 mg/ml G418 to select for the expression of the transporter. Cultures were confirmed to be free of mycoplasma infection using the MycoAlert Mycoplasma Detection Kit (Lonza, Walkersville, MD). For the screen, assay medium was identical to culture medium except for KB-8-5-11 where colchicine was excluded from the medium.
All cell lines were plated into 1536-well plates at 500 cells/well in 5 uL media. Compounds were then pinned in dose-response using a 1536-head pin tool (Kalypsis, San Diego, CA) and plates were incubated at 37 degree C in 5% CO2 for an additional 72 h. CellTiter-Glo reagent (Promega) was dispensed into the wells, incubated for 5 min and luminescence was read on a ViewLux instrument (Perkin-Elmer). Cytotoxic compounds were defined as those that yielded a curve class of -1.1, -1.2, -2.1, -2.2, -2.3, or -2.4, a maximum response of >50% and an AC50 of < 10 uM. Cherry-picked hits from screening analysis were tested with both the KB pair of cell lines, and the pcDNA (empty vector control) and MDR-19 (P-gp overexpressing) pair were tested, in the absence and presence of tariquidar.
With `O=C(OC(C(F)(F)F)C(F)(F)F)N1CCN(Cc2cccc(Oc3ccccc3)c2)CC1` the Potency was “inactive”.
For `O=C(O)c1ccnc2cc(C(OCC3CCC(F)(F)CC3)c3ccccc3Cl)[nH]c12` (stereo not given), the Potency was “inactive”.
In the case of `O=C1C[C@@]2(C(=O)N1)C(=O)N(Cc1ccc(Br)cc1F)C(=O)c1cccn12`, the Potency is reported as “inactive”.
With `O=C(O)C(Cc1ccccc1)NC(=O)C1CCCN1` (stereo not drawn) (H-Pro-Phe-OH; configuration not given here) the Potency was “inactive”.
For `C=C1CC2C3(C)C=CC(=O)OC(C)(C)C3CC(OC(C)=O)C2(C)C2C(=O)OC(C)C(=O)C12C` (stereo not given), the Potency was “inactive”.
In the case of `C=CC(C)(O)CC/C=C(\C)C(=O)O[C@@H]1[C@@H](O)[C@H](OC(C)(C=C)CC/C=C(\C)C(=O)O)O[C@H](CO)[C@H]1OC(=O)/C(C)=C/CCC(C)(O)C=C` (stereo not given in full), the Potency is reported as “inactive”.
In the case of `C=C(C)C(O)COc1ccc(CC(=O)O)cc1` (stereo not given), the Potency is reported as “inactive”.
With `CC1=C2C[C@H]3OC(=O)[C@H](O)[C@@]4(O)[C@@H](C)[C@@H](O)[C@H](O)C([C@@]2(C)[C@H](O)[C@@H](O)C1)[C@@]34C` (stereo not given in full) the Potency was “inactive”.
For `O=C(NCC(=O)N1CCCC1)Nc1ccc2ccccc2c1`, the Potency was “inactive”.
For `Nc1nc(COC(=O)c2ccc([N+](=O)[O-])cc2)nc(Nc2ccccc2)n1`, the Potency was “inactive”.
For `CC(C)(O)C1CCC2(C)CCCC(C)(O)C2C1` (stereo not given), the Potency was “inactive”.
In the case of `CCOC(=O)C1=C(N)Oc2ccc(Cl)cc2C1C(C#N)C(=O)OCC` (stereo not given), the Potency is reported as “inactive”.
For `C[C@@]1(C(=O)O)CCC[C@@]2(C)C3=CC[C@H]4C[C@@]3(CC[C@H]12)CC4(O)CO` (stereo not given in full), the Potency was “inactive”.
With `CC1=C(CO)C2(C)CCCC(C)(C)C2C(O)C1O` (stereo not given) the Potency was “inactive”.
In the case of `O=C(OC[C@H]1O[C@H](O[C@H]2CO[C@H](CO)[C@@H](O)[C@@H]2O)[C@H](O)[C@@H](O)[C@H]1O)c1ccccc1`, the Potency is reported as “inactive”.
In the case of `CCC/C=C1\OC(=O)C2=C1CCC(O)C2O` (stereo not given), the Potency is reported as “inactive”.
With `C=C1CC2C(C)(CCC(=O)O)C(C(C)(C)O)CCC2(C)C2(C(=O)OC)C(=O)C(C)(O)C(=O)C12C` (stereo not given) the Potency was “inactive”.
In the case of `C/C(=C\C1CCC(C)C2CCC3(C)OC123)C(=O)O` (stereo not given), the Potency is reported as “inactive”.
For `Cc1ccccc1NC(=O)Nc1ccc(CN2C(=O)N([C@@H](CC(C)C)C(=O)N[C@@H](CC(=O)O)c3ccccc3)C(=O)C2(C)C)cc1`, the Potency was “inactive”.
In the case of `C=C1C2(C)CC3C4(C)OC(C5OC56C4=CC(=O)OC6(C)C)C3(C)C13C(=O)OC(C)C3(O)C2=O` (stereo not given), the Potency is reported as “inactive”.
For `Cc1ccccc1-c1cc(N2CCN(C)CC2)ncc1N(C)C(=O)C(C)(C)c1cc(C(F)(F)F)cc(C(F)(F)F)c1`, the Potency was “inactive”.
In the case of `O=C(O)c1ccc(NC(=O)[C@H](CC2CCCC2)n2cnc(C(F)(F)F)c2)nc1`, the Potency is reported as “inactive”.
For `CCC(C)C1NC(=O)C2C(C)CCN2C(=O)C(CC(O)CO)OC(=O)CCNC(=O)C(C)N(C)C(=O)C(C(C)C)N(C)C1=O` (stereo not given), the Potency was “inactive”.
With `CC(=O)OC1CC(C(C)(C)O)OC2CCC3(C)OC4=C(C(=O)C=C5C(C)C(OC(C)=O)C6(C)C(C)OC546)C(O)C3C12C` (stereo not given) the Potency was “inactive”.
In the case of `CC(NC(=O)[C@H](Cc1ccccc1)NC(=O)OCc1ccccc1)C(=O)CF` (stereo not given in full), the Potency is reported as “inactive”.
With `CC1(C)CC[C@]2(C(=O)O)CC[C@]3(C)C(=CCC4[C@@]5(C)C[C@H](O)[C@H](O[C@@H]6O[C@H](CO)[C@@H](O)[C@H](O)[C@H]6O)[C@@](C)(CO)C5[C@H](O)C[C@]43C)[C@@H]2C1` (stereo not given in full) the Potency was “inactive”.
With `C/C=C1/[C@H](O[C@@H]2O[C@H](CO)[C@@H](O)[C@H](O)[C@H]2O)OC=C2C(=O)O[C@@H]3C[C@@H](C(C)CO)[C@H](COC(=O)C[C@H]21)[C@H]3C` (stereo not given in full) the Potency was “inactive”.
In the case of `CCc1cc(CC[C@]2(C3CCCC3)CC(O)=C(Cc3nc4nc(C)cc(C)n4n3)C(=O)O2)cc(CC)n1`, the Potency is reported as “inactive”.
In the case of `C[C@@H]1CC2OC(=O)C3=C2C(CCC3O)[C@@]12C[C@@H](c1ccoc1)OC2=O` (stereo not given in full), the Potency is reported as “inactive”.
In the case of `CC1(C)OC(=O)C=C[C@@]2(C)C1CC(=O)[C@]1(C)C2CC[C@@]2(C)[C@H](c3ccoc3)OC(=O)[C@H]3O[C@]321` (stereo not given in full), the Potency is reported as “inactive”.
With `C=C1CCC2[C@@](C)(C(=O)O)CCC[C@@]2(C)[C@@H]1CCc1ccoc1` (stereo not given in full) the Potency was “inactive”.
For `COC(=O)C1C(c2ccc(O)cc2)C(C(=O)O)C1c1ccc(O)cc1` (stereo not given), the Potency was “inactive”.
In the case of `CC(=O)NC(C(=O)OC1CCC(C)(C)C2CC=C3C(=O)OCC3C12C)C(C)C` (stereo not given), the Potency is reported as “inactive”.
For `O=C(O)CCc1cc2ccoc2cc1O[C@@H]1O[C@H](CO)[C@@H](O)[C@H](O)[C@H]1O`, the Potency was “inactive”.
For `C=C1C(OC(C)=O)C(=O)C2C(C)(C)C(O)CCC2(C)C1CC(OC(C)=O)/C(C)=C/COC(C)=O` (stereo not given), the Potency was “inactive”.
In the case of `CC(=O)NCC1CN(c2ccc(-c3ccc(CNCc4cn[nH]n4)cc3)c(F)c2)C(=O)O1` (stereo not given), the Potency is reported as “inactive”.
For `NC(Cc1c[nH]c2ccc(O)cc12)C(=O)O` (stereo not given), the Potency was “inactive”.
For `Cc1ccccc1-n1nc(-c2c(-c3ccc(F)cc3)nn3c2NC[C@@H](CO)C3)ccc1=O`, the Potency was “inactive”.
In the case of `COc1cn(-c2ccc(-n3cccn3)cc2F)nc(-c2ccnn2-c2ccccc2)c1=O`, the Potency is reported as “inactive”.
With `COc1cc(C2Oc3c(OC)cc(/C=C/C(=O)OC4CC(O)(C(=O)O)CC(O)C4O)cc3C2CO)ccc1O` (stereo not given) the Potency was “inactive”.
